Test results taken from PubChem BioAssay (Tox21).
A number with no mark means an inactive call. Calls follow the shape of the dose curve; as a rule, active = well fitted activation curve with a large enough effect in the repeat runs; inconclusive = weak or mixed curves; inactive = flat fitted curve, though single readings scatter.

What follows are molecules tested against KiSS-1 receptor (Homo sapiens) (UniProt Q969F8) (assay: Human kisspeptin (KISS1R) small molecule agonists, calcium flux assay in KISS1R-HEK293 cells (AID 1920064)). Conditions: KISS1R-HEK293, calcium flux fluorescence, agonist; series mostly up to 76.8 µM; activation: at the top concentration.
Excerpt: National Center for Advancing Translational Sciences [NCATS]
Division of Preclinical Innovation [DPI]
U.S. Environmental Protection Agency [EPA]
National Institutes of Environmental Health Sciences [NIEHS]
National Toxicology Program [NTP]
U.S. Food and Drug Administration [FDA]
Kisspeptin and its receptor KISS1R play key roles in mammalian reproduction due to their involvement in the onset of puberty and control of the hypothalamic-pituitary-gonadal axis such as regulates GnRH release from the hypothalamus. The kisspeptin/KISS1R system also plays a direct role in peripheral organs (including the ovary, testis, uterus, and placenta) and is implicated in reproductive diseases such as miscarriage and polycystic ovary syndrome (PCOS). Abnormal KISS1R activity is associated with abnormal puberty, infertility, endometriosis, and hormone-dependent tumors. The KISS1 receptor (KISS1R, also called GPR54), a G-protein-coupled receptor (GPCR), acts (through phospholipase C) to increase intracellular inositol trisphosphate and then release intracellular calcium stores. Cell-based KISS1R-HEK293 assay is using HEK293 cells that have been genetically engineered to express the human KISS1R, which activity can be measured by calcium signaling. A compound/drug can activate (agonist) KISS1R that can be monitored by levels of intracellular calcium.
KISS1R-HEK293 cells developed by Codex Corp contain human KISS1R gene, which was stably integrated into HEK 293 cells. The compound activation can be detected by fluorescence intensity via calcium flux assay. This cell line has been used to screen the Tox21 10K compound library to identify agonists of KISS1R.
KISS1R-Hek293 cells were dispensed at 1500 cells/4uL/well in 1536-well black wall/clear bottom plates using a multidrop dispenser. After the assay plates were incubated at a 37 C/5% CO2 incubator for 18 hours, 4 microL of Calcium Dye Solution was added to each well. The plates were incubated at 37 C for 1 hour. And then 23 nL of compounds dissolved in DMSO, positive controls, or DMSO only was transferred to the assay plate by a pin tool station. The fluorescence intensity in the plates was measured using FDSS 7000EX kinetic plate reader with a filter set of Ex/Em=480/540 for 3 min at 1 sec intervals. Each test compound was measured at 15 concentrations and in triplicates.
% is scaled to controls: 0 for no effect and ±100 for the full control effect.

KiSS-1 receptor (Homo sapiens), sequence (Q969F8 whole entry, looked up): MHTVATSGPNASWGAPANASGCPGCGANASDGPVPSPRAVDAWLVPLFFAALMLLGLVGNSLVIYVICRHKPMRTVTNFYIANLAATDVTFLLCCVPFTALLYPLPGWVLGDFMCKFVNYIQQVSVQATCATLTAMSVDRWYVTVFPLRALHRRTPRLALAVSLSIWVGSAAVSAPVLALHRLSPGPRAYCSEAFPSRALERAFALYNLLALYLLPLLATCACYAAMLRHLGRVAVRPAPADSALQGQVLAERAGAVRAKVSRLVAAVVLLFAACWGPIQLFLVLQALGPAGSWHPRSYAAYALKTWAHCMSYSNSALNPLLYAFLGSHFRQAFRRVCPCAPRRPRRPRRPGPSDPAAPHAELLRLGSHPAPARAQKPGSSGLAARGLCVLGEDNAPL

SMILES | activation
CCCC[N+](CCCC)(CCCC)CCCC | 7.91%
C=CC(=O)OCCN(C)C | -4.48%
O=[N+]([O-])c1ccc(CCl)cc1 | 6.58%
CCOP(=O)(OCC)Oc1cc(C)nc(C(C)C)n1 | 6.04%
CC(CC(C#N)(c1ccccc1)c1ccccc1)N(C)C (stereo not given) | 0.794%
COC(=O)c1ccccc1S(=O)(=O)NC(=O)N(C)c1nc(C)nc(OC)n1 | 0.902%
Oc1ccc(I)cc1 | -0.793%
COCc1cnc(C2=NC(C)(C(C)C)C(=O)N2)c(C(=O)O)c1 (stereo not given) | 0.0199%
CC1CN1P(=O)(N1CC1C)N1CC1C (stereo not given) | -1.14%
O=C(O)CBr | 1.37%
O=C(N/N=C/c1ccc([N+](=O)[O-])o1)c1cc([N+](=O)[O-])cc([N+](=O)[O-])c1O | -0.0279% [at 35.3 µM]
CCC(=O)c1ccc(Cl)cc1 | 1.2%
C[C@]12CC[C@H]3[C@@H](CCC4=CC(=O)CC[C@@]43C)[C@@H]1CC[C@@H]2O | -3.48%
C[As+](C)(C)CC(=O)[O-] | 2.15%
C[N+]1(CCC(C(N)=O)(c2ccccc2)c2ccccc2)CCCCC1 | 8.62% [at 35.3 µM]
COP(=S)(OC)Oc1cc(Cl)c(Br)cc1Cl | -1.64%
CCOP(=S)(Oc1ccc([N+](=O)[O-])cc1)c1ccccc1 (stereo not given) | -1.32%
CN1CCc2cc3c(cc2C1O)OCO3 (stereo not given) | 0.585%
C1CCC(C2CCCCC2)CC1 | 0.324%
CCNC(=O)NC(=O)/C(C#N)=N/OC | -2.62%

SMILES | activation
CC1(C(=O)Nc2ccc(O)c(Cl)c2Cl)CCCCC1 | 0.356%
O.O.O.O.O.O.O=S(=O)([O-])[O-].[Ni+2] | 21.3% [at 35.3 µM]
COC1=CC(=O)O[C@@H](/C=C/c2ccc3c(c2)OCO3)C1 | 0.569%
COc1cccc([C@@]2(O)CCCC[C@@H]2CN(C)C)c1 | 9.8% [at 35.3 µM]
Cc1nnc2n1-c1sc(CCc3ccc(CC(C)C)cc3)cc1C(c1ccccc1Cl)=NC2C (stereo not given) | 2.07% [at 35.3 µM]
CC1C(=O)C[C@]2(C(C)C)C[C@H]12 (stereo not given in full) | -0.957%
C1=CCC=C1 | -0.331%
Nc1ccc(Sc2ccc(N)cc2)cc1 | 4.96%
Clc1ccc(CO/N=C(\Cn2ccnc2)c2ccc(Cl)cc2Cl)c(Cl)c1 | -0.598% [at 35.3 µM]
CO/N=C(\C(=O)OC)c1ccccc1CO/N=C(\C)c1cccc(C(F)(F)F)c1 | 3.96%
CC(C)NCC(O)c1ccc([N+](=O)[O-])cc1 (stereo not given) | -2.36% [at 35.3 µM]
O=C(Oc1ccc(Br)cc1)N1CCN2CCC1CC2 | 0.64%
ClC(Cl)(Cl)Cl | 2.15%
O=C1CCCCC1Cl (stereo not given) | -3.19%
O=c1[nH]c2ccccc2o1 | -3.98%
CCC[CH2][Sn]([CH2]CCC)([CH2]CCC)[CH2]CCC | 7.43%
Oc1cccc(Cl)c1 | -2.64%
COP(=O)(OC)O/C(=C/Cl)c1cc(Cl)c(Cl)cc1Cl | 5.38%
CN(C)c1ccc(N=Nc2ccccc2)cc1 | 1.67%
COP(=O)(OC)O/C(C)=C/C(=O)N(C)C | -0.198%
